Results reported in PubChem BioAssay AID602399 (Sanford-Burnham Center for Chemical Genomics, 2012).
About 2,800 (0.78%) of roughly 360,000 compounds were called active. No stated cut-off is given here; in the data, active means inhibition above about 26%; inactive means the rest. The sample as a whole holds a higher share of actives than the screen did.

Tested on: Nicotinate-nucleotide adenylyltransferase NadD (Staphylococcus aureus N315)
Assay: S. aureus NadD enzyme activity blockers – biochemical, colorimetric, uHTS, primary screen (AID 602399)
Settings: purified NadD enzyme, colorimetric absorbance read-out; at 20 µM; stronger effect = higher value

inhibition, inactive:
CC(NC(=O)C(=O)N/N=C/c1ccc(Cl)cc1)c1ccccc1 (centres undefined) -0.376%, COc1cc(/C=C2\C(=N)N3N=C(CC(=O)N4CCOCC4)SC3=NC2=O)cc(OC)c1OC -3.62%, COc1ccccc1N(CC(=O)Nc1ccc(C)cc1Cl)S(=O)(=O)c1cccs1 -10.3%, Cc1c(C(=O)OC(C)C)sc(NC(=O)c2cccnc2)c1C#N 7.06%, CCCOc1ccc(C2C(C(=O)c3ccc(C)o3)=C(O)C(=O)N2CCCn2ccnc2)cc1 (centres undefined) 17.5%, COc1cccc(CNCCc2c[nH]c3ccccc23)c1OCc1ccccc1F -4.86%, COc1ccc2c3c1O[C@H]1C[C@@H](O)C=C[C@@]31CCN(C)C2 -4.23%, Cc1nn(-c2ccc(F)cc2)c(Cl)c1/C=C(/CCC(=O)O)c1nc2ccccc2s1 6.39%, FC(F)(F)c1ccnc(Oc2ccc(C3=NCCS3)cc2)c1 -2.78%, CCOc1ccc(CN2CCNC(=O)C2CC(=O)NCCCC2CCCC2)cc1 (centres undefined) 8.04%, CCCCCOc1ccc(/C=C/C(=O)NCCc2nc3ccccc3[nH]2)cc1OC 0.224%, CCOc1ccc(S(=O)(=O)N2CCCCC2)cc1NC(=O)CN1CCCC1c1cccs1 (centres undefined) 5.31%, Cc1cccc(-c2oc3ccc(-c4ccc5c(c4)OCO5)cc3c2C#Cc2cncn2C)c1 26.9%, C/C=C(/C)C(=O)OC1Cc2c(ccc3ccc(=O)oc23)OC1(C)C (centres undefined) -4.64%, COC(=O)[C@@]1(Cc2ccc(OC)cc2)[C@H]2c3cc(C(=O)N4CCCC4)n(Cc4ccc(OC(F)(F)F)cc4)c3C[C@H]2CN1C(=O)c1ccccc1 15.7%, O=C(c1ccccc1)N1CCN(C(=O)c2cc3nc(-c4ccccc4)cc(C(F)(F)F)n3n2)CC1 2.29%, COC(=O)c1ccc(CSc2nnc(NC(C)C)s2)cc1 -1.36%, CCCCNS(=O)(=O)c1ccc(S(=O)(=O)n2cnc3ccccc32)cc1 0.725%, CC1CC(C)CN(C(=O)CCNC(=O)Cn2cnc3ccccc3c2=O)C1 (centres undefined) -4.11%, Cc1ccc(N2CCN(c3ccc([N+](=O)[O-])cn3)CC2)c(C)c1 1.39%, CN1CCN(CC#CCC2(O)c3ccccc3-c3ccccc32)CC1 -2.12%, Cc1[nH]c2ccccc2c1SCC(=O)Nc1nccs1 -2.1%, O=C(O)c1ccc(NN=CC2=C(N3CCOCC3)/C(=C/c3ccccc3)CC2)cc1 19.5%, Cc1ccc(S(=O)(=O)N2CCN(C(=O)COC(=O)/C=C/c3cccc(Cl)c3)CC2)c(C)c1 -1.3%, CCOC(=O)N1CCC(NC(=O)CCc2cn(C)c3ccccc23)CC1 0.741%, CNC(=O)c1ccc(CN(C)C(=O)c2cc(C3CC3)nc3c2cnn3C(C)C)cc1 2.58%, COc1ccc(NS(=O)(=O)c2ccc(NC(=O)C(C)(C(F)(F)F)C(F)(F)F)cc2)nn1 8.48%, Cc1ccccc1OCC(=O)N(Cc1cccc(F)c1)C1CCS(=O)(=O)C1 (centres undefined) -3.33%, COc1ccc([N+](=O)[O-])cc1NC(=O)c1ccc(N(Cc2ccccc2C)S(C)(=O)=O)cc1 11%, CCCCCOC(=O)C1=C(C)Nc2nnnn2C1c1ccc(OC)c(OC)c1OC (centres undefined) -2.88%, Cc1noc(/C=C/c2ccco2)c1S(=O)(=O)N1CCC(C(=O)Nc2ccc(Cl)cn2)CC1 16.8%, Cc1cc(C(=O)CSc2nc(N)cc(=O)[nH]2)c(C)n1-c1cccc(F)c1 23.5%, CN(CCC1CCOCC1)Cc1cn[nH]c1-c1ccc(-c2ccccc2)cc1 -6.91%, CC(=O)N1CCc2ccc(N)cc21 -3.06%, CC1CCC2(CC1)NC(=O)N(CC(=O)c1cccn1C)C2=O (centres undefined) -3.17%, COc1cc(NS(=O)(=O)c2ccc(NC(=S)NC(=O)c3ccc(Br)cc3)cc2)ncn1 16.5%, CC(C)Oc1ccc(CCc2nnc(SCC(=O)O)n2-c2ccccc2)cc1 -4.23%, Cc1c(C(=O)N(C)CCc2cnn(C)c2)oc2c(F)cccc12 -0.376%, Cc1ccc(C(=O)N/N=C\c2cc(Br)c(Br)o2)cn1 -3.68%, O=C(O)C1=NN(c2c(F)c(F)cc(F)c2F)C(=O)CC1 -2.16%, Cc1cc(=O)[nH]c(SCc2ccc(Cl)cc2)n1 -4.15%, CCOc1cc(/C=C2\C(=N)N3N=C(C)SC3=NC2=O)ccc1OCCOc1ccccc1 22.4%, CC(=O)NC1(c2cccc(F)c2)CCN(CC(=O)NC(C)C)CC1 -2.5%

inhibition, active:
COc1ccccc1/C=C/C=N/n1c(-c2ccc(Cl)cc2Cl)n[nH]c1=S 28%, O=C1N(Cc2ccc3c(c2)OCO3)c2ccccc2C1(O)c1c[nH]c2ccccc12 (centres undefined) 34.1%, O=C(CSc1nc2ccccc2c(=O)[nH]1)Nc1nc(-c2ccc(Br)cc2)cs1 42.3%, NNc1cccc(C=Cc2ccccc2)cc1=O 33.2%, COc1cc(/C=C2\SC(=S)N(Nc3ncc(C(F)(F)F)cc3Cl)C2=O)cc(OC)c1OC 31.2%, Cc1ccc(C(=O)NNC(=O)c2cc3cc4ccccc4nc3s2)cc1 31.4%, Cc1cccc(N=C2NC(=O)/C(=C/c3cn(C)c4ccccc34)S2)c1 37%, COc1ccccc1-n1c(=S)[nH]c2c(sc(=S)n2-c2ccc(C)cc2C)c1=O 26.4%, COCCCn1c(=O)/c(=C/c2ccccc2OC(C)C)s/c1=C(\C#N)C(=O)Nc1ccc(C(=O)O)cc1 32%, COc1cccc(-c2nn(-c3ccccc3)cc2/C=C(\C#N)C(=O)NCCCn2ccnc2)c1 29.3%, Cc1ccc(C(=O)Oc2coc(CSc3nnc(NC(=O)c4cccs4)s3)cc2=O)cc1C 58.4%
